Screens as filed in PubChem BioAssay.
PAFAH2 FP inh = PAFAH2 enzyme inhibitors, primary screen, biochemical, fluorescence polarization, human. Platelet-activating factor acetylhydrolase 2, cytoplasmic (Homo sapiens), Q99487. inhibition, % at 3.39 µM. 340,000 compounds, 0.99% hits. AID 492956, 2010. recombinant PAFAH2, FP-rhodamine activity probe;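 active = inhibition above the mean over all tested compounds plus 3 SD, cut at about 30% in these data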;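 note: inhibitors block probe labeling of enzyme so polarization drops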
PAFAH1B2 FP inh = PAFAH1B2 enzyme inhibitors, primary screen, biochemical, fluorescence polarization, human. recombinant PAFAH1B2, FP-rhodamine activity probe. inhibition, % at 3.39 µM. 340,000 compounds, 1.2% hits. AID 492953, 2010;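 active = inhibition above the mean of all tested compounds plus 3 SD, cut at about 24% in these data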
Target sequence (P68402 whole entry, looked up): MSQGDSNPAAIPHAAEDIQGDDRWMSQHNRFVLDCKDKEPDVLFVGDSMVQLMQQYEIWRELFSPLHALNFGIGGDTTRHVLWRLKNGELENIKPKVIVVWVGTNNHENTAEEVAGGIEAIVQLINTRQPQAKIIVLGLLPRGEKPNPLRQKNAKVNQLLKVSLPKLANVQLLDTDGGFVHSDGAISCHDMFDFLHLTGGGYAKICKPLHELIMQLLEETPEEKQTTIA
pPAFAH FP inh = pPAFAH enzyme inhibitors, primary screen, biochemical, fluorescence polarization, human; Platelet-activating factor acetylhydrolase (Homo sapiens), Q13093; recombinant pPAFAH, FP-rhodamine probe fluorescence polarization; inhibition, % at 3.39 µM; 330,000 compounds, 1.5% hits; AID 463082, 2010;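 active = inhibition above the mean inhibition across the screen plus 3 SD, cut at about 25% in these data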;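 note: inhibitors block binding of the rhodamine activity-based probe so polarization drops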
PAFAH1B3 inh = PAFAH1B3 enzyme inhibitors, primary screen, biochemical, fluorescence polarization, human; 340,000 compounds, 0.28% hits; recombinant PAFAH1B3, FP-rhodamine probe; inhibition, % at 3.39 µM; AID 492972, 2010; Platelet-activating factor acetylhydrolase IB subunit alpha1 (Homo sapiens), Q15102;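 active = inhibition above the screen-wide average of all tested compounds plus 3 SD, cut at about 25% in these data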
Target sequence (Q15102 whole entry, looked up): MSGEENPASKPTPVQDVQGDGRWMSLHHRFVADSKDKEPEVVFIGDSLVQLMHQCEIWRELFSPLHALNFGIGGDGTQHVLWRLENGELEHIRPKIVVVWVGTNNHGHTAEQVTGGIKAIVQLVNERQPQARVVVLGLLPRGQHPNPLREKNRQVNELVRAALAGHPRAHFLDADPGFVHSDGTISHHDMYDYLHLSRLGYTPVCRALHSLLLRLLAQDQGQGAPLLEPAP
TCR CD3 inh = inhibitors of human TCR-CD3 interaction, primary screen, biochemical, fluorescence, TAMRA-labeled TCR probe. T-cell receptor (TCR). 360,000 compounds, 0.37% hits. inhibition, % at 9.4 µM. AID 651800, 2012; in the data active = inhibition above about 19%;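 note: recombinant mutant TCR 2C K166C tagged with TAMRA read by polarization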
Each line names hits and unclear results; the compound was inactive in the other large screens. Shown are actives, neighbours in structure and some others; about 2.7% of the full set was active somewhere.

CC1CN(C(=O)CSc2nc(N)cc(N)n2)CC(C)O1 (stereo not given)	none
Cc1ccc(S(=O)(=O)Nc2ccc(S(=O)(=O)NCC3CCCO3)cc2)cc1 (stereo not given)	PAFAH1B2 FP inh 42.9
Cc1cccc(NC2=C/C(=N/S(=O)(=O)c3cccs3)c3ccccc3C2=O)c1	PAFAH1B3 inh 64
Cc1ccc(C(=O)NCC(=O)OCC(=O)Nc2cc(S(=O)(=O)N3CCOCC3)ccc2C)cc1	none
CN(CCc1ccccn1)C(=O)[C@@H](Cc1ccccc1)NC(=O)[C@H]1O[C@@H](n2ccc(=O)[nH]c2=O)[C@H](O)[C@@H]1O	none (no result: PAFAH2 FP inh, PAFAH1B2 FP inh, pPAFAH FP inh, PAFAH1B3 inh)
CC(NC(=O)C1CCCC1)c1ccc(Br)cc1 (stereo not given)	PAFAH1B2 FP inh 39.6
CC(C)(C)c1ccc(C2=CC(c3ccccc3F)n3ncnc3N2)cc1 (stereo not given)	PAFAH1B2 FP inh 48
CCCCc1ccc(NC(=S)N2CCCC(C)C2)cc1 (stereo not given)	none
CC1CN(C(=O)COC(=O)/C=C/c2ccc(C(F)(F)F)cc2)CC(C)O1 (stereo not given)	none
CCn1c(CSc2nnc3ccccn23)nc2cc(C(=O)O)ccc21	PAFAH2 FP inh 60.1, PAFAH1B2 FP inh 49.1, pPAFAH FP inh 25.8, PAFAH1B3 inh 43.9, TCR CD3 inh 66.7
CC(=O)N1C(C)(C)CC(=NOC(=O)c2ccc(C)cc2)CC1(C)C	PAFAH2 FP inh 83, pPAFAH FP inh 25
Cc1cc2c(cc1S(=O)(=O)NCc1ccccc1)NC(=O)CO2	none
CN(C)/C=C/C(=O)/C=C/c1cn(-c2ncc(C(F)(F)F)cc2Cl)c2ccccc12	pPAFAH FP inh 26
Cc1cc(O)cc(=O)n1-c1cc(Cl)cc(Cl)c1	none (no result: PAFAH2 FP inh, PAFAH1B2 FP inh, pPAFAH FP inh, PAFAH1B3 inh)
CC(C)(C)n1cnc2cc(NCc3ccc(Br)cc3)ccc21	PAFAH1B2 FP inh 34
Cc1ccc(/C=C2\SC(N3CCCC3)=NC2=O)cc1	none (no result: PAFAH2 FP inh, PAFAH1B2 FP inh, PAFAH1B3 inh)
O=C(Nc1cccc(-c2csc(Nc3ccccc3)n2)c1)c1cc([N+](=O)[O-])cc(C(F)(F)F)c1	PAFAH1B2 FP inh 28, pPAFAH FP inh 30, PAFAH1B3 inh 27
Cc1ccc(-c2csc(N)n2)cc1	PAFAH1B2 FP inh 70 (no result: pPAFAH FP inh)
CCOc1ccccc1N1CCN(C(=O)c2ccc(S(=O)(=O)Nc3ccccc3)cc2)CC1	pPAFAH FP inh 27.2
Cc1ncc(CO)c2cc(S(=O)(=O)c3ccc(F)cc3)c(=O)oc12	none
CC1(C)N([O-])c2cc([N+](=O)[O-])ccc2[N+]1=O	pPAFAH FP inh 31.1 (no result: PAFAH2 FP inh, PAFAH1B2 FP inh, PAFAH1B3 inh)
Cc1ccc(O)c(O)c1	none (no result: PAFAH2 FP inh, PAFAH1B2 FP inh, PAFAH1B3 inh, TCR CD3 inh)
O=C(NC(=S)Nc1cc([N+](=O)[O-])ccc1O)c1ccc2c(c1)OCO2	pPAFAH FP inh 29
Cc1ccc(S(=O)(=O)NN2C(=O)/C(=C/c3cccn3C)SC2=S)cc1	pPAFAH FP inh 60.9 (no result: PAFAH2 FP inh, PAFAH1B2 FP inh, PAFAH1B3 inh, TCR CD3 inh)
COCCN1C(=O)[C@H]2C[C@@]13O[C@H](c1ccccn1)N=C3CC1c3ccccc3C[C@@]12C (stereo not given in full)	none (no result: PAFAH2 FP inh, PAFAH1B2 FP inh, pPAFAH FP inh, PAFAH1B3 inh)
Cc1ccccc1Nc1nc(N)nc(COC(=O)CCNS(=O)(=O)c2ccccc2)n1	pPAFAH FP inh 28
Cc1ccc(NC(=O)CSc2nc3ccccc3c(=O)n2CCCC(=O)NCCCN2CCOCC2)cc1C	none
Cc1ccc(-n2c(C)cc(-c3csc(N)n3)c2C)cc1	pPAFAH FP inh 25
Cc1ccccc1NS(=O)(=O)c1ccc(C(=O)N2CCCCCC2)cc1	pPAFAH FP inh 25
Cc1sc2nc(CSCC(=O)N(CCC#N)c3ccccc3)[nH]c(=O)c2c1C	TCR CD3 inh 20
O=[N+]([O-])c1cc(C=Nc2cccc3c(O)cccc23)ccc1Cl	pPAFAH FP inh 24.9 (no result: PAFAH2 FP inh, PAFAH1B2 FP inh, PAFAH1B3 inh, TCR CD3 inh)
COc1cccc(NC(=O)COC(=O)C2=NN(c3ccccc3)C(=O)CC2)c1	none
O=S(=O)(Nc1ccc(Cc2ccncc2)cc1)c1ccc(Br)s1	pPAFAH FP inh 26
CC(C)COC(=O)n1c(=O)oc2cc(S(=O)(=O)N3CCCCC3)ccc21	none
Cc1ccc(C(=O)N2CCCC2)cc1S(=O)(=O)Nc1ccccc1	pPAFAH FP inh 30.4
CCN1CCN(C(=O)C(C)Sc2nnc3nc(C)cc(C)n23)CC1 (stereo not given)	none
